HT1080-NT tox: kills 2HG-producing HT-1080-NT fibrosarcoma cells | HT-1080-NT fibrosarcoma viability, CellTiter-Glo ATP luminescence, 48 h | Potency, µM (series often up to 46.1 µM), for the others: at the top dose activity, negative = less viability, actives largely listed as cytotoxic | actives 1.6% (n = 360,000);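 further: NT is the 2HG producing partner of a matched IDH1 knockdown line; potency means the concentration at half of the fitted maximal effect; 0% = DMSO-treated cells and -100% = media-only wells without cells; nearly all actives have a fitted effect of over 55% in size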
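A 48-hour cytotoxicity screen used HT-1080-NT cells plated 2 hours before compound delivery. ATP-based CellTiter-Glo luminescence measured viability, normalized to DMSO and no-cell controls.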
HT1080 IDH1KD tx: kills HT-1080 cells with IDH1 knockdown. HT-1080 IDH1 knockdown viability, ATP luminescence, 48 h. Potency, µM (doses to about 46.1 µM), for inactives: at the top dose activity, negative = toxicity, actives largely listed as cytotoxic. actives 2% (n = 360,000). AID 686971;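 further: potency means the concentration at half of the fitted maximal effect; 0% = DMSO wells and -100% = cell-free medium wells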
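Assay cells: HT-1080 with IDH1 knockdown, 750 per well, RPMI/5% FBS. Exposure: 48 h at 37 °C following 2 h pre-incubation. Read: CellTiter-Glo luminescence; fitted concentration-response, curve class assigned.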
DT40 TDP1 CPT: DT40-hTDP1 cell growth loss with CPT | chicken DT40 Tdp1-/-;hTDP1 cells + 20 nM CPT, ATP luminescence, 48 h | Potency, µM (doses to about 46.2 µM), without a hit: at the top dose activity change, negative = growth inhibition, usual class: inhibitors | actives 12% (n = 420,000) | AID 686979; further: potency means the concentration at half of the fitted maximal effect; nearly all actives have a fitted effect of over 55% in size
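Chicken DT40 Tdp1-/- cells stably complemented with human TDP1 were seeded at 400 cells/well in medium containing 20 nM camptothecin, exposed to pin-transferred compounds, and grown at 37 °C for at least 48 hr. Viability was read as ATP luminescence.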
TDP1 cell noCPT: qHTS for Inhibitors of human tyrosyl-DNA phosphodiesterase 1 (TDP1): qHTS in cells in absence of CPT. DT40 Tdp1-/- hTDP1 cells, no CPT, ATP luminescence, 48 h. Potency, µM (titrated, usually from 46.2 µM), without a hit: top-dose activity change, negative = growth inhibition, most hits filed as inhibitors. actives 15% (n = 420,000). AID 686978, 2013; further: potency means the concentration at half of the fitted maximal effect; nearly all actives have a fitted effect of over 55% in size
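No-CPT arm: Tdp1-/-;hTDP1 DT40 cells (400/well) plus compounds, incubated ≥48 hr at 37 °C. Readout CellTiter-Glo luminescence.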
IL-1B inflam inh: inflammasome signaling inhibition, IL-1 beta readout. THP-1 LPS/ATP IL-1B secretion, AlphaLISA, 16 h; stronger effect = lower value. activity change, % at 57.5 µM. actives 4.7% (n = 360,000). AID 743279; in the data active means activity change below about -50%; inconclusive means mostly about -30% to -49%
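THP-1 cells pretreated 1 hr with compounds (up to 57.5 uM final), then stimulated with LPS (250 ng/mL final) plus ATP (1.25 mM final); secreted IL-1B measured by AlphaLISA after 16 hr, decreased signal indicating inhibition.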
Numbers without * were called inactive; ? = inconclusive; nt = no result given; ! = not active in a repeat. Compounds with a hit are over-represented: about 19% of the library has one in this group of screens. Unless noted, the call rests on the fitted dose curve; in most records, active means well fitted curve in the direction sought with a large enough effect; inconclusive means small, poorly fitted or top-dose-only effect, or another doubt; inactive means no such curve, though single readings can be large; an effect the other way counts as inactive or inconclusive. Unless noted, on the % scale 0 is the no-effect control and ±100 the full control effect.

SMILES | HT1080-NT tox | HT1080 IDH1KD tx | DT40 TDP1 CPT | TDP1 cell noCPT | IL-1B inflam inh
CCOC(=O)CSc1[nH]c2cc(OC)ccc2c1[N+](=O)[O-] | 17% | 5% | -19% | -27% | 12
Cc1cc(C)n(CC(O)CN2c3ccccc3Sc3ccccc32)n1 (stereo not drawn) | -28% | -26% | ? | ? | -18
CC(=O)Nc1ccc(NC(=O)c2cc([N+](=O)[O-])cc([N+](=O)[O-])c2)cc1 | -5% | -2% | ? | -29% | 41
Cc1cc(C(=O)N=Nc2c(O)n(C(C)C)c3ccccc23)n[nH]1 | 2% | 1% | ? | 18µM* | -7
COC(=O)/C(C#N)=C\c1c(OC)[nH]c2ccccc12 | -6% | -22% | ? | 9.2µM* | 6
O=C1CC(c2ccccc2)=NN1c1ccccc1 | ? | -34% | ? | 15µM* | -82*
CCn1c(C)c(C2N3CC4(C)CN2CC(C)(C3)C4=O)c2ccccc21 (stereo not drawn) | nt | nt | -6% | -11% | nt
CCOC(=O)c1cc(-c2ccccc2)sc1NC(=O)COC(=O)c1cccc(S(N)(=O)=O)c1 | -21% | ? | ? | 10µM* | -11
O=C(COC(=O)c1ccccc1Cl)Nc1cccc(S(=O)(=O)N2CCCCC2)c1 | -4% | 4% | -23% | ? | 6
O=C(CN1C(=O)COc2ccc(S(=O)(=O)N3CCCCCC3)cc21)N1CCN(c2ccc(F)cc2)CC1 | nt | nt | 23µM* | 21µM* | nt
Cc1ccc(C(C)C)c(OCC(=O)Nc2ccc(-c3nc4ncccc4o3)cc2C)c1 | nt | nt | -1% | -14% | nt
COc1ccc(C2C3=C(CCCC3=O)Nc3ccc4ncccc4c32)cc1OC (stereo not drawn) | -21% | -7% | -1% | 12% | -13
Cc1ccc(Nc2nc(-c3ccc(S(=O)(=O)N4CCOCC4)cc3)cs2)cc1Cl | 23µM* | 16µM* | 4.6µM* | 6.5µM* | -30
CCCCn1c(N)c(N(CC)C(=O)c2ccc(Cl)c(Cl)c2)c(=O)[nH]c1=O | 19% | 14% | 1% | ? | 1
Cc1cn2c(=O)c(S(=O)(=O)NCc3ccc(F)cc3)c(C)nc2s1 | nt | nt | ? | -14% | nt
CN(C)c1ccc(P(=O)(OC2CCCCC2)C(O)c2ccncc2)cc1 (stereo not drawn) | -1% | -2% | 1% | -10% | 2
Cc1cc(N2CCN(C)CC2)nc2ccc(NC(=O)c3ccccc3F)cc12 | -19% | ? | 18µM*! | ? | -56*
CC1CCC2(CC1)NC(=O)N(NC(=O)c1cccc(N(C)C)c1)C2=O (stereo not drawn) | -1% | -2% | 8% | 1% | -3
Cc1nnc(SCC(=O)Nc2nc3c(s2)CC(C)CC3)s1 (stereo not drawn) | 2% | -6% | ? | 10µM* | -6
O=C(c1ccncc1)N1CCC2(CCCN(c3ccccn3)C2)CC1 | nt | nt | -26% | ? | nt
COc1ccc(/C=C/C(=O)O)cc1 | -3% | -2% | 9% | ? | 5
Cc1nn(-c2ccccc2)c(OC(=O)c2ccccc2)c1S(=O)(=O)c1ccccc1 | nt | nt | -2% | 1% | nt
Oc1ccccc1C1=Nc2nc3ccccc3n2C(c2ccccc2)C1 (stereo not drawn) | -10% | -19% | 21µM* | 18µM* | -9
O=C(Nc1nc(-c2ccccn2)cs1)c1ccc(Br)s1 | 2µM* | 1.4µM* | 1µM* | 0.65µM* | 100
COc1ccc(-c2cc3ccccc3oc2=O)cc1NC(=S)NC(=O)c1ccc2c(c1)OCCO2 | 8% | -4% | 12µM* | 9.2µM* | -15
Cc1cc(C)nc(N2CCC(C(=O)Nc3ccc(Oc4ccccc4)cc3)CC2)n1 | 6% | 5% | 5.8µM* | 8.2µM* | 23
Cc1cc(C(=O)CSc2nc3ccccc3[nH]2)c(C)n1C | 11% | 14% | ? | ? | -5

Assay outcomes deposited in PubChem by National Center for Advancing Translational Sciences (NCATS).
